From ChEMBL document CHEMBL3988442, “University of Dundee, Small-Polar-MMV Screening Library” (2021)
Among all 48,000 compounds or so, about 13,000 (27%) showed an effect of 50% or more. The list shows a part of the results.

Each molecule was assayed on Wolbachia pipientis (assay: Anti-Wolbachia Cell-Based Screen). Details: 5 µM.
Assay type: functional
Design: scale not given: in the data most compounds retested in dose-response had high values

Structure (SMILES)	Percent Effect [%]
CC[C@H]1N(CC2CCOCC2)CCC[C@]12CCC(=O)N2.O=C(O)C(F)(F)F	-18.34
Fc1ccc2c(c1)CCC2NCc1ccc(N2CCOCC2)cc1 (centres undefined)	-1.344
O=C(O)C(F)(F)F.O=C(O)C(F)(F)F.O=C1NC2(CCN(Cc3nccs3)CC2)CC1c1ccncc1 (centres undefined)	-14.31
CCc1cccc(N2CCC(NC(=O)c3ccc(=O)[nH]n3)CC2)c1	3.328
Cc1cnc(N2C[C@H]3C[C@H](C(=O)N(C)C)[C@@H](C2)O3)nc1	-7.121
CCCc1nnc(N2CCC(N3CCCC(O)C3)CC2)o1 (centres undefined)	11.24
CC(O)c1cn(C2CCN(C(=O)C3(C)CCCCC3)CC2)nn1 (centres undefined)	29.6
O=C(NC[C@H]1OC[C@@H](NC2CCCCC2)[C@@H]1O)c1cccs1	2.272
CCCn1nnnc1CN(c1ccc(N2CCOCC2)cc1)C(C)C	-9.048
CCNc1ncc(CN2C[C@H](C3CC3)[C@@H](N)C2)cn1	-8.073
Cc1nnc(C(C)N2CCCN(Cc3ccc(F)cc3)CC2)o1 (centres undefined)	92.55
CCCN(CC1CC1)C(=O)Cn1ccccc1=O	-7.373
COC(=O)c1cccc(C(=O)NCc2ccc3c(c2)CCCN3C)c1	93.26
CNC(=O)C(NC(=O)c1c(C)noc1C)c1ccc(F)c(F)c1 (centres undefined)	1.933
CCCN(CCc1ccccn1)C(=O)Cn1cnnn1	104.6
COc1ccc(F)cc1C(=O)N(C)[C@@H]1CC[C@@H](O)[C@@H]1O	132.3
CC(=O)N1CC(=O)N(c2ccccc2)CC12CCN(Cc1ccoc1)C2.O=C(O)C(F)(F)F (centres undefined)	103.1
COc1ccc(S(=O)(=O)N2CCn3nc(C)nc3C2)cc1C	-5.027
CN(C)c1ncncc1NC(=O)Cc1c[nH]c2ccc(F)cc12	-1.659
Cc1ccc(N2CCC3(CCN(Cc4ccccn4)CC3)CC2)nn1	3.728
CC(C)(Oc1ccc(C(N)=O)cc1)C(=O)N(CCC#N)CC1CCCO1 (centres undefined)	108.9
CCN1CC[C@@]2(C(=O)N3CCOCC3)CCN(C(=O)NC)CC[C@@H]12.O=C(O)C(F)(F)F	-38.24
CN(C)c1nccc(-c2cnc(N(C)C)[nH]c2=O)n1	117.9
Cc1ccccc1CSc1nc(N)cc(N2CCCC(O)C2)n1 (centres undefined)	-23.5
COc1ccc(C)cc1CC(=O)Nc1cc(C)n[nH]1	4.97

Structure (SMILES)	Percent Effect [%]
Nc1cc2c(nn1)CCN(C(=O)CCc1ccc3c(c1)OCO3)C2	-16.52
CC(C)CN1C(=O)CO[C@@H]2CN(C(=O)C3CCOCC3)C[C@H]21	-22.5
Cc1cccc(CN2C[C@@H]3CN(C(=O)c4conc4C)C[C@@H]3C2=O)c1	2.313
CC(C)(C)c1nnc2n1C(C(=O)N1CCN(c3ncccn3)CC1)CC2 (centres undefined)	115.5
O=C(O)C1(Oc2ccc3ccccc3c2)CCN(c2ccncc2)CC1	-19.78
CCN(CC)CCNC(=O)CCc1c(C)nn(-c2ccc(Cl)cc2)c1C	108.7
CN(C(=O)Cc1coc(-c2cccs2)n1)C1(C#N)CCC1	3.793
CCn1nc(C)c2nc(C(C)C)nc(NCCCO)c21	5.791
CC(C)NC(=O)N1Cc2nccn2CC(COc2cccnc2)C1.O=C(O)C(F)(F)F (centres undefined)	96.94
CN(C)C(=O)N1Cc2ccccc2C2(CCN(C3CCOCC3)CC2)C1	-2.498
CCc1ncc(C(=O)N2CCCC2Cn2cccn2)s1 (centres undefined)	101.3
CCc1nccn1CC(=O)N1C[C@H]2CC[C@@H]1CN(S(=O)(=O)N(C)C)C2	-7.287
Cc1csc(C2(NCc3nnc(-c4ccco4)o3)CCCC2)n1	-3.858
COc1ccc(OC)c(C2CCN(C(=O)C3CCS(=O)(=O)CC3)C2)c1 (centres undefined)	-1.419
CCn1cc(N)c(-c2nnc3n2CCCC3)n1	106
Cc1cc(NC(=O)CN2C(=O)CC(C)(C)c3ccccc32)no1	116.9
CN(C)C(=O)Cc1ccc(NC(=O)c2cn(C)nn2)cc1	-4.709
CN1CCOC(C(=O)Nc2nc(-c3ccccc3F)n[nH]2)C1 (centres undefined)	-6.828
Cc1ccsc1[C@@H]1CCN(C(=O)CCc2nc3ccccc3[nH]2)C[C@H]1O	-8.794
CS(=O)(=O)NC[C@]12COC[C@H]1CN(C(=O)C1CC(F)(F)C1)C2	112.2
Cc1nc(N)cc(NCc2csc(N(C)C)n2)n1	-17.8
COCCN(C)C(=O)c1nc2c(s1)CCCN2c1ccc(C)nn1	96.15
Cc1nncn1CCNC(=O)C(C)(C)c1cccc(C(F)(F)F)c1	2.023
Cc1cc(NC(=O)CCNC(C)(C)c2nc(C)c(C)s2)no1	-5.204
CC(C)N(C)S(=O)(=O)c1ccc2c(c1)CCN(C(=O)c1cnccn1)C2	109.6

Structure (SMILES)	Percent Effect [%]
COc1ccc(Cl)cc1NC(=O)CCC1CCCN(Cc2ncon2)C1 (centres undefined)	23.91
CCc1n[nH]c(C2CN(C(=O)c3ccnc(N(C)C)c3)CCO2)n1 (centres undefined)	149.1
CCN1CCC(CNC(=O)C(c2ccc(F)cc2)N(C)C)(N(C)C)CC1 (centres undefined)	-1.923
Cc1cc(N2CCC(NCCOc3ccccc3)CC2)nc(C)n1	2.138
COc1ccc(C(=O)N2CCC3(CC2)c2ccccc2[C@@H](N)[C@@H]3O)cc1	-1.286
Cc1nc(-c2cn(CCN)nn2)n(-c2ccc3c(c2)CCC3)n1	-87.51
O=C(CSC(F)(F)F)N1CCC2(CCCN(C3CCOCC3)C2=O)C1 (centres undefined)	96.55
COCCNC(=O)c1nc(-c2cn(C)cn2)n2ccccc12	37.4
Cn1ccnc1C(NCc1csc(Br)c1)c1ccccc1 (centres undefined)	-0.294
Cc1cccc(CN2CCc3ncnc(N4CCN(C)CC4)c3CC2)n1.O=C(O)C(F)(F)F.O=C(O)C(F)(F)F	101.7
O=C(c1ccc[nH]1)N1CCC2(CC1)COCCN(c1nccs1)C2	4.422
Cc1cc(C)n(CCN2CCN(C(=O)c3ccc(Br)o3)CC2)n1	17.42
O=C1CC(NS(=O)(=O)c2ccccc2)CN1Cc1ccccc1 (centres undefined)	4.424
NS(=O)(=O)NCc1cc(-c2ccc(C(F)(F)F)cc2)n[nH]1	103.6
CN(CCOc1cccc(S(C)(=O)=O)c1)CC(F)F	95.25
CCn1ccnc1CN1CCCC(CO)(Cc2cccc(Cl)c2)C1 (centres undefined)	-3.247
COCCN(Cc1ccoc1)C(=O)c1ccc(Cl)s1	106
COc1ccc2c(c1)CCCN2C(=O)CNCC1CN(C)CCO1 (centres undefined)	15.31
OCCN1CCC(CNCCOCC(F)(F)F)CC1	0.8425
COc1ccc2[nH]nc(CN3CCC(C(C)N(C)C)CC3)c2c1 (centres undefined)	2.332
Cc1ccc(C(=O)N2CCC3(CC2)c2ccccc2[C@@H](N)[C@@H]3O)c(=O)[nH]1	1.157
CN(C)C(=O)N1CCCC(C(=O)N(C)CCCc2cnn(C)c2)C1 (centres undefined)	4.306
CC(C)CN1CCC2(CCN(CC3CC3)CC2)C1=O.O=C(O)C(F)(F)F	3.548
COCCCn1ccnc1-c1cnc(OC)nc1	-18.72
CCNC(=O)c1nc2c(s1)CCCN2S(C)(=O)=O	-29.83

Structure (SMILES)	Percent Effect [%]
CCC(CC)n1ncc(C(=O)NS(=O)(=O)c2ccsc2)c1C	-0.139
Cc1ccc(-n2cc(C(=O)N3CCn4c(C)nnc4C3)nn2)cc1	111.3
COc1ccnc(N2CCN(C(=O)NCc3ccc(C)s3)CC2)n1	-6.706
CC(NCc1ccc(OCC(N)=O)cc1)c1ccc(Cl)cc1.Cl (centres undefined)	-2.794
COCCCN(Cc1cnc(N2CCCC2)nc1)C1CCN(C)CC1	104.1
COC(=O)C1CCN(C(=O)CN2CCN(c3cccc(C)c3)CC2)CC1	-8.309
Cc1ccc(C)c(CC(=O)NC2CCC(N3C(=O)CCC3=O)CC2)c1 (centres undefined)	6.752
O=C(NCc1ccc(F)cc1F)C(c1cccnc1)N1CCOCC1 (centres undefined)	-3.204
Cn1nccc1-c1ccc2nc(C3CCN(CCO)CC3)nn2c1.O=C(O)C(F)(F)F	-15.06
COCc1ccc(C(=O)NS(=O)(=O)c2ccc3c(c2)CCC(=O)N3)cc1	-28.72
Cc1cc(CN2CCN(C(C)C(=O)NCc3cccs3)CC2)no1 (centres undefined)	-4.683
O=C(NCc1cc[nH]n1)NCC(O)c1ccc(F)cc1F (centres undefined)	2.33
Cc1cc(-c2ccc(=O)n(C3CCN(C(=O)C4CCC4)CC3)n2)c(C)o1	91.93
Cn1cc(C(=O)CC2CCCN2C(=O)c2c[nH]c3ccccc23)cn1 (centres undefined)	107.8
CC(=O)N1CCC(N2CCOC[C@H]2c2nc(C(C)(C)C)c[nH]2)CC1	-20.09
Cc1cccc(N(CCC(N)=O)C(=O)c2cc(-n3cccn3)ccn2)c1	-21.32
COc1ccc(C(N)=O)cc1NCc1noc(-c2ccsc2)n1	0.901
O=C(c1ccc(Cl)cc1)N1CCC(N2CCCCC2=O)CC1	103
CC1C(=O)NCCN1CCOc1ccc(C#N)cc1 (centres undefined)	92.79
COc1coc(CN2CCCC3(CCC(=O)N(CC4CC4)C3)C2)cc1=O (centres undefined)	-7.938
O=C(CCCn1cncn1)N1CCC2(CCCNC2=O)C1 (centres undefined)	-3.772
CC(=O)c1ccc(NC(=O)NCc2cccc(N(C)C)n2)cc1C	-13.49
Cn1cc(CCCNS(=O)(=O)N2CCCC2c2ccco2)cn1 (centres undefined)	-2.203
CCc1cnc(N2C[C@H]3C[C@H](C(=O)NC)[C@@H](C2)O3)nc1	2.577
